Screening results as filed in PubChem.
eIF4E-4G inh – eIF4E–eIF4G protein interaction inhibitors, primary screen, biochemical, uHTS, TR-FRET, eIF4GI fragment. TR-FRET eIF4E-eIF4GI(517-606) binding, 2 h. inhibition, % at 21.7 µM. 0.37% of 220,000 active;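 active = inhibition above about 30%, limit read from the data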;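 note: 0% = full FRET control wells and 100% = background wells lacking eIF4GI fragment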
Insulin prom inh – inhibitors of insulin promoter-driven GFP, primary screen, imaging, TRM-6 cells (human fetal islet line), eGFP reporter, cell count | reporter expression induced with tamoxifen | inhibition, % at 2 µM | 0.9% of 130,000 active;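 active = inhibition above the mean plus 3 SD, with well images judged a real hit on visual review, cut at about 60% in these data, passing the limit was not always enough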
Autophagy mod – autophagy modulators in MEF cells, primary screen, imaging, high-content, MEF GFP-LC3 | MEF GFP-LC3 puncta imaging; test concentration mostly 10 µM | calls only at 10 µM (by protocol) | 0.98% of 190,000 active | AID 463193, 2010;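 active = percentage of spot-positive cells more than 3 SD above its plate mean, without a fluorescence outlier flag or 80% toxicity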;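 note: spot-positive cell cutoff set from DMSO-treated cells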
PERK inh – block of dimerizer-induced PERK translation repression, primary screen, PERK inhibitor project, CHO PERK-DD cells, SEAP luminescence, HTS | 0.17% of 220,000 active | CHO PERK-DD fusion, SEAP luminescence translation reporter | inhibition, % at 5.6 µM | Eukaryotic translation initiation factor 2-alpha kinase 3 (Homo sapiens), Q9NZJ5 | AID 1416, 2008;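 active = inhibition above the mean inhibition of all tested compounds plus 3 SD, set separately per screening campaign, cut at about 2.9% in these data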;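 note: PERK kinase domain activated by AP20187 dimerizer at 100 nM; 0% = DMSO with dimerizer and 100% = rapamycin at 8.4 µM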
Insulin prom up – insulin promoter activators in MIN6 cells, imaging, high-content screening, mouse beta cells | MIN6 insulin promoter-GFP reporter; hits give high values | z-score at 5 µM | 0.3% of 190,000 active | AID 1625, 2009;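 active = z-score above 3 at 5 µM with at least 500 cells counted in the well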
The depositor's hits bear a star; ! = repeats disagree; [ ] = another dose, or the depositor's remark. Most compounds without a hit are left out; they make up all but 2% or so of the library.

For O=C(OCc1cncs1)c1ccccc1Cl the results were eIF4E-4G inh 1, Autophagy mod inactive, PERK inh 1 and Insulin prom up -0.05.
For COc1cccc(/C=C2\N=C(C3CCCCC3)OC2=O)c1OC the results were eIF4E-4G inh 1, Autophagy mod inactive, PERK inh 1 and Insulin prom up 0.34.
For Cc1ccsc1C1C(C#N)=C(N)OC2=C1C(=O)CCC2 (centres undefined) the results were eIF4E-4G inh 0, Insulin prom inh 25, Autophagy mod active and PERK inh 0.
Screening CCSCc1nc2ccccn2c1Br returned eIF4E-4G inh 1, Insulin prom inh 76*, Autophagy mod inactive, PERK inh 1 and Insulin prom up -0.84.
Screening CC(=O)c1cnc(-c2ccccn2)s1 returned eIF4E-4G inh 8, Insulin prom inh 27, Autophagy mod inactive, PERK inh 0 and Insulin prom up -0.29.
Screening Cc1ccc(CNc2ccc3c(c2)OCO3)c(C)c1 returned eIF4E-4G inh -6, Insulin prom inh -376, Autophagy mod active and PERK inh 0.
For Clc1ccc(-c2cc(CSc3ccccc3)on2)cc1 the results were eIF4E-4G inh 1, Autophagy mod inactive and PERK inh 2.
`CCN(CC)CCNC(=S)Nc1ccc(F)cc1` gave eIF4E-4G inh 0, Autophagy mod active, PERK inh 0 and Insulin prom up 0.61.
`Cc1ccc2c(c1)C1C=CCC1C(C(=O)O)N2` (centres undefined) gave eIF4E-4G inh 65*[fluorescence artefact?], Insulin prom inh -164, Autophagy mod inactive, PERK inh 0 and Insulin prom up 0.48.
Screening O=C(NC1CCCCCC1)C1CCN(S(=O)(=O)N2CCC3(CC2)OCCO3)CC1 returned eIF4E-4G inh 6, Insulin prom inh -28, Autophagy mod active, PERK inh 0 and Insulin prom up -0.02.
`Cc1nc([N+](=O)[O-])c(Br)n1CC(=O)c1ccc(Cl)cc1` gave eIF4E-4G inh 3, Insulin prom inh 69*, Autophagy mod inactive, PERK inh -1 and Insulin prom up 0.
`COc1ccc(C2C(C(=O)O)CCC(=O)N2c2ccc(C)cc2)cc1OC` (centres undefined) gave eIF4E-4G inh 2, PERK inh 1 and Insulin prom up 0.81.
For O=C(Nc1ccccc1)c1ccc2nc(-c3ccco3)c(-c3ccco3)nc2c1 the results were eIF4E-4G inh 0, Insulin prom inh 8, Autophagy mod inactive, PERK inh 0 and Insulin prom up 1.6.
For O=C(O)c1cccc(NC(=S)N/N=C/c2cccc(O)c2)c1 the results were eIF4E-4G inh -5, Insulin prom inh 78*, Autophagy mod inactive, PERK inh 1 and Insulin prom up -0.55.
`CCOC(=O)C1[C@H]2C(=O)N(CCCOC)C[C@]23C=C[C@H]1O3` (some centres undefined) gave eIF4E-4G inh 0, Insulin prom inh -47, Autophagy mod inactive, PERK inh 1 and Insulin prom up 0.93.
For CCOC(=O)c1sc2cc([N+](=O)[O-])cc(SCC(C)C)c2c1N the results were eIF4E-4G inh -8, Insulin prom inh -43, Autophagy mod active and PERK inh 1.
For O=C(COC(=O)c1ccccc1)NCc1cccs1 the results were eIF4E-4G inh -4, Insulin prom inh 46, Autophagy mod inactive, PERK inh 0 and Insulin prom up 0.41.
Screening O=C(NCc1ccc(Cl)cc1)c1ccc2nc[nH]c2c1 returned eIF4E-4G inh -3, Insulin prom inh 8, Autophagy mod inactive, PERK inh 0 and Insulin prom up -0.03.
`CC(=O)OC(C(=O)NCc1ccc(F)cc1)c1ccccn1` (centres undefined) gave eIF4E-4G inh 2, Insulin prom inh 24, Autophagy mod inactive, PERK inh 2 and Insulin prom up 3.9*.
Cn1cc(Br)c(C(=O)Nc2sc3c(c2C(N)=O)CCC3)n1 was read as eIF4E-4G inh 4, Insulin prom inh -23, Autophagy mod inactive, PERK inh -1 and Insulin prom up 1.4.
CCOC(=O)C1=NNC2(c3ccc(C)cc3)C(=O)N(c3ccc(Cl)cc3)C(=O)C12 (centres undefined) was read as eIF4E-4G inh 2, Insulin prom inh -31, Autophagy mod inactive, PERK inh 0 and Insulin prom up -0.21.
`COc1cccc(C(c2nnnn2Cc2ccccc2)N2CCN(C3CCCC3)CC2)c1OC` (centres undefined) gave eIF4E-4G inh 4, Insulin prom inh 18, Autophagy mod active, PERK inh -1 and Insulin prom up -1.6.
For Fc1ccccc1OCC1CCCN(Cc2nc(CC3CC3)no2)C1 (centres undefined) the results were eIF4E-4G inh 2, Autophagy mod inactive, PERK inh 0 and Insulin prom up 0.02.
CC(=O)Cc1nsc(NC(=O)c2ccc(-c3cc(C(F)(F)F)ccc3Cl)o2)n1 was read as eIF4E-4G inh -7, Insulin prom inh 9, Autophagy mod inactive and PERK inh 1.
Screening Cc1nc(-c2ccccc2)sc1-c1nc(-c2cccs2)ncc1S(=O)(=O)c1ccccc1 returned eIF4E-4G inh 3, Autophagy mod inactive, PERK inh 2 and Insulin prom up -1.2.
CSc1nsc(/C=C/Nc2ccc(C)cc2)c1C#N was read as eIF4E-4G inh -2, Insulin prom inh -221, Autophagy mod inactive, PERK inh 1 and Insulin prom up 3.5*.
COc1ccc(-c2nnc(N)s2)cc1 was read as eIF4E-4G inh 1, Insulin prom inh 75*, Autophagy mod inactive, PERK inh 1 and Insulin prom up -0.64.
Cc1ccc2nc(NCCCO)[nH]c2c1 was read as eIF4E-4G inh -6, Insulin prom inh 78*, Autophagy mod inactive and PERK inh 1.
For COc1ccc(Nc2ncccc2C(=O)NCc2ccccc2)cc1 the results were eIF4E-4G inh 7, Autophagy mod inactive and PERK inh -1.
O=C1N/C(=N\c2ccccn2)SC1Cc1ccccc1Cl (centres undefined) was read as eIF4E-4G inh 0, PERK inh 1 and Insulin prom up -0.11.
Screening CCOC(=O)[C@H](CCc1ccccc1)N[C@@H](C)C(=O)N1CCC[C@H]1C(=O)O returned eIF4E-4G inh 1, Insulin prom inh 67*, Autophagy mod inactive and PERK inh 1.
COC(=O)c1ccc(NC(=O)CCN2CCN(c3ccccc3)CC2)cc1 was read as eIF4E-4G inh -3, Autophagy mod active, PERK inh -1 and Insulin prom up -0.38.
Screening CCCCNC(=O)/C(C#N)=c1\s/c(=C\c2ccccc2OC(F)F)c(=O)n1CCCOC returned eIF4E-4G inh 0, Autophagy mod active, PERK inh 1 and Insulin prom up 4.5*.
Screening COc1ccc(/C=N/n2cnc3c([nH]c4ccccc43)c2=O)cc1CO returned eIF4E-4G inh 2 and PERK inh -1.
